Test results: PubChem BioAssay (NCATS)
Where “and” joins values, the source holds several entries; their conditions need not be identical. Equal entries are not always repeated. Results filed as inconclusive are left out. Calls of active or inactive are those of the source. Unless noted, calls come from the whole dose curve.

Legend:
[1] = molecular target: Estrogen receptor (Homo sapiens) (UniProt P03372); assay: qHTS assay for small molecule antagonists of estrogen receptor alpha signaling (AID 588513; active = well fitted curve in the direction sought with a large enough effect in the signal ratio, with a control signal flat, not every such curve was filed as active; the % refers to the signal ratio; note: % is set by controls: 0 for no effect and ±100 for the full control effect)
Sequence of Estrogen receptor (Homo sapiens) (P03372 whole entry, looked up): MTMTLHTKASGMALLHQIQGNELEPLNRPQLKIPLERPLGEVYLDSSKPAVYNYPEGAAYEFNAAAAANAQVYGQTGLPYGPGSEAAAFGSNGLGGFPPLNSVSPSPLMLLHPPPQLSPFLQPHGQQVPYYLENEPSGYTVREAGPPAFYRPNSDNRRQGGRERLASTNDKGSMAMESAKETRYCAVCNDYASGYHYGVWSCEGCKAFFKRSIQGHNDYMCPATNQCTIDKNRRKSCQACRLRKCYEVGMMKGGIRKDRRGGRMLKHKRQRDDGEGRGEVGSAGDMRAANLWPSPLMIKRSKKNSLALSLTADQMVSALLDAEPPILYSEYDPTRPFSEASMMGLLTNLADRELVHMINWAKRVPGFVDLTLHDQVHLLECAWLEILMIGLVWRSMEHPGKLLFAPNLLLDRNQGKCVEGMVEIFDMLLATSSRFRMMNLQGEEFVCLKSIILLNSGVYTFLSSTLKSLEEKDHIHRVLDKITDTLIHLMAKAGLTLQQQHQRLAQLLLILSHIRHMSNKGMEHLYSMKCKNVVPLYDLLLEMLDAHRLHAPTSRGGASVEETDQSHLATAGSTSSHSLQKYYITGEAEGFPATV
How it was run: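 Cells were plated at 5000/well and incubated 4 h at 37 C. Compounds were added as 1:2 dilution series, duplicates. 17-beta-estradiol (0.5nM final) was added for 18 h before CCF4 detection.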

[2] = molecular target: Estrogen receptor (Homo sapiens) (UniProt P03372); assay: qHTS assay for small molecule agonists of estrogen receptor alpha signaling (AID 588514); note: nearly all actives have a fitted effect of over 70% in size; note: potency is the fitted concentration of half-maximal effect;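 for activation: 0% = vehicle only and 100% = reference agonist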
How it was run: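 EC50 and efficacy came from Hill fits of beta-lactamase reporter signal (CCF4 dye, 2 h at room temperature) scaled between DMSO and 20 nM 17-beta-estradiol. Agonist mode: HEK293 ER-alpha-UAS-bla cells in charcoal/dextran-stripped serum medium, 18 h compound exposure at 37 C.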

[3] = molecular target: Glucocorticoid receptor (Homo sapiens) (UniProt P04150); assay: qHTS assay for small molecule antagonists of glucocorticoid receptor signaling (AID 588533; active = well fitted inhibition curve with a large enough effect in the signal ratio, with a control signal flat, not every such curve was filed as active; the % refers to the signal ratio;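 note: cells stimulated with 2 nM dexamethasone as agonist; % is set by controls: 0 for no effect and ±100 for the full control effect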)
Sequence of Glucocorticoid receptor (Homo sapiens) (P04150 whole entry, looked up): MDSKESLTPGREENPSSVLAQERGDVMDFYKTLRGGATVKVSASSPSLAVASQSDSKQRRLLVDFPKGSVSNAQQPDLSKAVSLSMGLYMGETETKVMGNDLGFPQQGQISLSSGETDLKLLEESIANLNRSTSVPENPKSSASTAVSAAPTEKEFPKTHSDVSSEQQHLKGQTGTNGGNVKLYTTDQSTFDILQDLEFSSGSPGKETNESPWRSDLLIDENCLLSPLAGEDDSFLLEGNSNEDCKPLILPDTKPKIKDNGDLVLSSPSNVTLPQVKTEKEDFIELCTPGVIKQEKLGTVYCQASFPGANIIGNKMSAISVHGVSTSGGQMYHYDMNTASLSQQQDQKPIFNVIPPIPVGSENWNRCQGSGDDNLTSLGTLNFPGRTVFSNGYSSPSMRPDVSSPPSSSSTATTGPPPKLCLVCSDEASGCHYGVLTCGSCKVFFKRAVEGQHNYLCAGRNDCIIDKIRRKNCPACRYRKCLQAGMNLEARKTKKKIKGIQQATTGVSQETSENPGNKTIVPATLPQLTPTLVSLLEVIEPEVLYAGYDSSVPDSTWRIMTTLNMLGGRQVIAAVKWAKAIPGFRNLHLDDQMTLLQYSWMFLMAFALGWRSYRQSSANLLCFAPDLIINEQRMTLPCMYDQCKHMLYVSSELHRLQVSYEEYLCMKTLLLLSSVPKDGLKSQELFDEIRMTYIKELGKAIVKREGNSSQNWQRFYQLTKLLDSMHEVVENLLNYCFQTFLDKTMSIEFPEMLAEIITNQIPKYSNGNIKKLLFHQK
How it was run: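 Antagonist-mode qHTS: compound titrations added to GRE-bla HeLa cells, then dexamethasone 2 nM final; 18 h, 37 C. CCF4 FRET fluorescence normalized to dexamethasone and DMSO; IC50 from Hill fit.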

[4] = molecular target: Peroxisome proliferator-activated receptor delta (Homo sapiens) (UniProt Q03181); assay: qHTS assay for small molecule agonists of peroxisome proliferator-activated receptor delta signaling (AID 588534);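 note: 0% = DMSO basal wells and 100% = positive control agonist at 10 µM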
Sequence of Peroxisome proliferator-activated receptor delta (Homo sapiens) (Q03181 whole entry, looked up): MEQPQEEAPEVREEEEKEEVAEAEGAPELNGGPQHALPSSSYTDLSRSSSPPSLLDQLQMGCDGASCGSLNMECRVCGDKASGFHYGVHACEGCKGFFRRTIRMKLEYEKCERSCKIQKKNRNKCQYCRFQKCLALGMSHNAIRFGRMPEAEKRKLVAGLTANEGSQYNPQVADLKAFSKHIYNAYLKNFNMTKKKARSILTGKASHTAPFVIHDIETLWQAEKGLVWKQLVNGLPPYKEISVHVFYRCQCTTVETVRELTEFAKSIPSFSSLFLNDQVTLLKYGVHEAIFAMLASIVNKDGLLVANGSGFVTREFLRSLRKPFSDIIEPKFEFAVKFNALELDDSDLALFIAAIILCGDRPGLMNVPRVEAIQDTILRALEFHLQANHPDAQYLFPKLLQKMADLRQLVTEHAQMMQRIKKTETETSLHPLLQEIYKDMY
How it was run: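 Agonist-mode beta-lactamase reporter readout (CCF4 dye, 2 h at RT) after 18 h at 37 °C exposure to a titration; Hill-equation fitting gave EC50 and maximal response.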

[5] = molecular target: Peroxisome proliferator-activated receptor gamma (Homo sapiens) (UniProt P37231); assay: qHTS assay for small molecule agonists of peroxisome proliferator-activated receptor gamma signaling (AID 588536; active = well fitted curve in the direction sought with a large enough effect in the signal ratio, with a control signal flat, not every such curve was filed as active; the % refers to the signal ratio; note: potency is the fitted concentration of half-maximal effect;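 for activation: 0% = DMSO basal wells and 100% = rosiglitazone at 2 µM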)
Sequence of Peroxisome proliferator-activated receptor gamma (Homo sapiens) (P37231 whole entry, looked up): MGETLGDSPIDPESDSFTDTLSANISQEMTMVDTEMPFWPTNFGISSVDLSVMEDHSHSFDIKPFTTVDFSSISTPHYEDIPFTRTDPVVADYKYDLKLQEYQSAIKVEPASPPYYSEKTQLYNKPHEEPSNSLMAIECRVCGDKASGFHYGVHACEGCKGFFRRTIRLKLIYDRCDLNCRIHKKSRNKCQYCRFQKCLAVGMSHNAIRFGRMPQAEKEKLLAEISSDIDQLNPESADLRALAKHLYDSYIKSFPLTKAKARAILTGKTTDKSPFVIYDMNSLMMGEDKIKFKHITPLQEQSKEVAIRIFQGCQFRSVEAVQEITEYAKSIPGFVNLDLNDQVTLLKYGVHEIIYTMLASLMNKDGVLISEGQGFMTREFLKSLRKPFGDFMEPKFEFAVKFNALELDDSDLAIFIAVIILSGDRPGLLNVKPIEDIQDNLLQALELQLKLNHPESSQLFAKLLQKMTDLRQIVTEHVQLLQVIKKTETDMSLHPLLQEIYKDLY
How it was run: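 Using GeneBLAzer HEK293 cells, response was quantified by CCF4 fluorescence and normalized between basal DMSO (0%) and rosiglitazone 2 uM (100%); curves yielded half-maximal stimulation concentration and efficacy.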

[6] = molecular target: Peroxisome proliferator-activated receptor gamma (Homo sapiens) (UniProt P37231); assay: qHTS assay for small molecule antagonists of peroxisome proliferator-activated receptor gamma signaling (AID 588537; active = well fitted inhibition curve with a large enough effect in the signal ratio, with a control signal flat, not every such curve was filed as active; the % refers to the signal ratio;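 note: reporter cells co-stimulated with 50 nM rosiglitazone agonist during compound treatment; % of control where 0% means no effect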)
How it was run: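 Antagonist-mode β-lactamase reporter screen run as a titration series. HEK293 PPARγ-UAS-bla cells are stimulated with rosiglitazone (50 nM final) for 16 h, then CCF4 is read at 460/530 nm. Data are scaled between DMSO and rosiglitazone and fitted to the Hill equation.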

[7] = qHTS assay for small molecule agonists of retinoid X receptor alpha signaling (AID 588544); conditions: HEK293T RXRa-UAS-bla, beta-lactamase reporter, 18 h; 530 nm emission; note: potency is the fitted concentration of half-maximal effect;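 for activation: 0% = DMSO basal wells and 100% = reference agonist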
[8] = molecular target: Retinoic acid receptor RXR-alpha (Homo sapiens) (UniProt P19793); assay: as above
Sequence of Retinoic acid receptor RXR-alpha (Homo sapiens) (P19793 whole entry, looked up): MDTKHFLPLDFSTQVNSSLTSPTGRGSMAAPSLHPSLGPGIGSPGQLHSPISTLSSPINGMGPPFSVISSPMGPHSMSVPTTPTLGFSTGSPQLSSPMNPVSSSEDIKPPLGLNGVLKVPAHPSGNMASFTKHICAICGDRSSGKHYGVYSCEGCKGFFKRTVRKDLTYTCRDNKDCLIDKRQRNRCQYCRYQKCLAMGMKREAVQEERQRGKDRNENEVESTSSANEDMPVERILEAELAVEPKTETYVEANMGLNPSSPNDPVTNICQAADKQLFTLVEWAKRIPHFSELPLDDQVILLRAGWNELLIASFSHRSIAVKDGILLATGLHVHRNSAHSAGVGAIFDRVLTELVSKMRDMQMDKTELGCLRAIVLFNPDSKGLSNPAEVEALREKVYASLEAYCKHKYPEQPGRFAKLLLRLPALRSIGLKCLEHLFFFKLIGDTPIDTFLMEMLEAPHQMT

[9] = molecular target: Thyroid hormone receptor beta (Homo sapiens) (UniProt P10828); assay: qHTS assay for small molecule agonists of thyroid hormone receptor beta signaling (AID 588545);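 note: 0% = DMSO only and 100% = 10 nM T3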
Sequence of Thyroid hormone receptor beta (Homo sapiens) (P10828 whole entry, looked up): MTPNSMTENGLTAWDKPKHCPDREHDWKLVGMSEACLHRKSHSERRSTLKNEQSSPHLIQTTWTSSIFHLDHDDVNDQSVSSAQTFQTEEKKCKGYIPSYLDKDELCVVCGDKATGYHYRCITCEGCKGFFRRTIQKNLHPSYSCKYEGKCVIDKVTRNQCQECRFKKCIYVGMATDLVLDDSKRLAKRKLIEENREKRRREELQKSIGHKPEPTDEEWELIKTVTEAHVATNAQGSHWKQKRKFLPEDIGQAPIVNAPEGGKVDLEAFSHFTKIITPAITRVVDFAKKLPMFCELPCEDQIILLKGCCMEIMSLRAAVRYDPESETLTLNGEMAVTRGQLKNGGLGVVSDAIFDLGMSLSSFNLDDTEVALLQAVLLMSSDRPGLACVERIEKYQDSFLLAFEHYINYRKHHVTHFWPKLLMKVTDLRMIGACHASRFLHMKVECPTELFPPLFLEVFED
How it was run: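 Compounds were tested as agonists in TR-UAS-bla-GripTite HEK 293 cells. After 18 hrs at 37 C, CCF4 substrate was added and fluorescence read after 2 hrs at room temperature.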

[10] = qHTS assay for small molecule antagonists of retinoid X receptor alpha signaling (AID 588546; active = well fitted inhibition curve with a large enough effect in the signal ratio, with a control signal flat, not every such curve was filed as active; the % refers to the signal ratio; note: potency is the fitted concentration of half-maximal effect); conditions: HEK293T RXRa-UAS-bla, beta-lactamase ratio, antagonist mode; measured here: W530 green channel, cytotoxicity proxy
How it was run: (§1)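 Beta-lactamase reporter inhibition, read as CCF4 fluorescence ratio (ex 405, em 460/530 nm) after 2 h at RT. HEK293T UAS-bla cells, 2500/well, were stimulated with 9-cis-RA at 500 or 100 nM final alongside test compound for 18 h at 37 C.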

[11] = molecular target: Retinoic acid receptor RXR-alpha (Homo sapiens) (UniProt P19793); assay: as above; conditions: HEK293T RXRa-UAS-bla, beta-lactamase ratio, antagonist mode
How it was run: as §1

[12] = qHTS assay for small molecule activators of the p53 signaling pathway (AID 651743; active = well fitted activation curve with a large enough effect in the signal ratio, not every such curve was filed as active; the % refers to the signal ratio; note: series mostly up to about 92 µM; % of control where 0% means no effect); conditions: HCT-116 p53RE-bla, beta-lactamase FRET ratio, 16 h; activation: stronger effect = higher value
How it was run: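 After 16 hours compound treatment at 37 C, HCT-116 cells stably expressing p53RE-driven beta-lactamase were loaded with LiveBLAzer B/G FRET substrate for 2 hours at room temperature. Fluorescence intensity served as the p53 activation read-out.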

[13] = qHTS assay for environmental chemicals that activate the Aryl hydrocarbon Receptor (AhR) signaling pathway (AID 651777; active = well fitted curve in the direction sought with a large enough effect; an effect the other way counts as inactive or inconclusive; note: nearly all actives have a fitted effect of over 15% in size; note: potency is the fitted concentration of half-maximal effect; for activation: % of control where 0% means no effect); conditions: 1A2-DRE human hepatoma cells, luciferase, 24 h; activation: stronger effect = higher value
How it was run: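 Concentration–response screening used 1,200 1A2-DRE cells per well, 24 hr compound exposure (37 C, 5% CO2), and One-Glo luminescence as the AhR-driven CYP1A2 reporter signal.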

[14] = molecular target: Peroxisome proliferator-activated receptor alpha (Homo sapiens) (UniProt Q07869); assay: qHTS assay for small molecule agonists of the peroxisome proliferator-activated receptor alpha (PPARalpha) signaling pathway (AID 651778; active = well fitted curve in the direction sought with a large enough effect; an effect the other way counts as inactive or inconclusive; note: % of control where 0% means no effect); conditions: PathHunter PPARalpha complementation, chemiluminescence, 6 h; max response: stronger effect = higher value
Sequence of Peroxisome proliferator-activated receptor alpha (Homo sapiens) (Q07869 whole entry, looked up): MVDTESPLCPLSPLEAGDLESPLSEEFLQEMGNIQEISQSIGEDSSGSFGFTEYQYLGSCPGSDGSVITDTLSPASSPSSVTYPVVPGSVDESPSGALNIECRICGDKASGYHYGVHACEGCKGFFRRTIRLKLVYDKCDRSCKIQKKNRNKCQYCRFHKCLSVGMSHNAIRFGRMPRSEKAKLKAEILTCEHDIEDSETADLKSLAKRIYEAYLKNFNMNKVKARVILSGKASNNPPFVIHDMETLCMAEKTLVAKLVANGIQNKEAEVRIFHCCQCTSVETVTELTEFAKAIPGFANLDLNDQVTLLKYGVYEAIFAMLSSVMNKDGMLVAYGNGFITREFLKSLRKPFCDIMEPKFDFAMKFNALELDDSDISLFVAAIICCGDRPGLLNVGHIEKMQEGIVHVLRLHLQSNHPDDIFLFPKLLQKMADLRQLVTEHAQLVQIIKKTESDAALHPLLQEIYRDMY
How it was run: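 Chemiluminescence from complemented enzyme reported PPARalpha activation in cells after 6 hr of compound treatment at 37 C. The detection reagent was incubated for 60 min at room temperature, and compounds were scored as agonists.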

[15] = qHTS assay for small molecule agonists of the antioxidant response element (ARE) signaling pathway measured by Nrf2-dependant transcriptional activity (AID 720636; active = well fitted curve in the direction sought with a large enough effect in the repeat runs; an effect the other way counts as inactive or inconclusive;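 note: HepG2 cells with an ARE-driven luciferase reporter; % of control where 0% means no effect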)
How it was run: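 Attachment 6 hr at 37 C, then compound versus DMSO vehicle for 16 hr in ARE-luc HepG2 cells (1% dialyzed FBS); luminescence recorded 30 min after ONE-Glo addition at room temperature.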

[16] = qHTS assay for small molecule agonists of the antioxidant response element (ARE) signaling pathway measured by Nrf2-dependant transcriptional activity - cell viability counter screen (AID 720653; active = well fitted curve in the direction sought with a large enough effect in the repeat runs; an effect the other way counts as inactive or inconclusive; note: % is set by controls: 0 for no effect and ±100 for the full control effect); conditions: ARE-bla HepG2 viability, CellTiter-Glo ATP luminescence, 16 h; max response: stronger effect = lower value
How it was run: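 Cytotoxicity counter screen: intracellular ATP quantified by CellTiter-Glo luminescence in the same ARE-bla HepG2 plates, after 16 h compound exposure and a 2 h beta-lactamase substrate step.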

[17] = qHTS assay for cell viability of HEK293 cells (AID 743288; active = well fitted curve in the direction sought with a large enough effect; an effect the other way counts as inactive or inconclusive; note: % is set by controls: 0 for no effect and ±100 for the full control effect; nearly all actives have a fitted effect of over 50% in size); conditions: ATP luminescence (CellTiter-Glo), 18 h; max response: stronger effect = lower value
How it was run: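 Quantitative high-throughput screen: compounds were pinned onto parental HEK293 cells (2,000 per well) after a minimum 5 h settling at 37 C, incubated 18 h at 37 C, and intracellular ATP measured by luciferase luminescence.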

[18] = qHTS assay for cell viability of the p53RE-bla HCT-116 cell line (AID 743292; active = well fitted curve in the direction sought with a large enough effect; an effect the other way counts as inactive or inconclusive; note: % is set by controls: 0 for no effect and ±100 for the full control effect; nearly all actives have a fitted effect of over 55% in size)
How it was run: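 Compound-exposed HCT-116 (p53RE-bla) cells, 4,000 per well, were kept 16 h at 37 C following a 5 h preincubation. Cell number was estimated from total ATP by CellTiter-Glo luminescence read after 30 min at room temperature.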

[19] = molecular target: Nuclear receptor subfamily 1 group I member 2 (Rattus norvegicus) (UniProt Q9R1A7); assay: qHTS assay for small molecule activators of the rat pregnane X receptor (rPXR) signaling pathway (AID 651751; call rule not given here; note: 0% is about no effect); conditions: rPXR reporter cells, luciferase (One-Glo), 24 h
Sequence of Nuclear receptor subfamily 1 group I member 2 (Rattus norvegicus) (Q9R1A7 whole entry, looked up): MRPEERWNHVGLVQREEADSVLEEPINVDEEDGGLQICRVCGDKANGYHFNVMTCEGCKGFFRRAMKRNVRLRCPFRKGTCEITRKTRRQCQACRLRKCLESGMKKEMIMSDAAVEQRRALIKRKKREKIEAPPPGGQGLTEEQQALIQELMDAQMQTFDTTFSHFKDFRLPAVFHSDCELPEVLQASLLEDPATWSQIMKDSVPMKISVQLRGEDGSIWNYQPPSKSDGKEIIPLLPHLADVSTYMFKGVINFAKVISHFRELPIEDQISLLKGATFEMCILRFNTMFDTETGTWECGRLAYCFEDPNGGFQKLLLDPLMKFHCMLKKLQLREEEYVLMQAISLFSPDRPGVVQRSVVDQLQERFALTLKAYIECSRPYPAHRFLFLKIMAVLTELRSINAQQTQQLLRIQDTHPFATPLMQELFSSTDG

[20] = molecular target: Vitamin D3 receptor (Homo sapiens) (UniProt P11473); assay: qHTS assay for small molecule antagonists of vitamin D receptor signaling (AID 588541);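 note: receptor activated by calcitriol during compound treatment; series mostly up to about 77 µM; % is set by controls: 0 for no effect and ±100 for the full control effect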
Sequence of Vitamin D3 receptor (Homo sapiens) (P11473 whole entry, looked up): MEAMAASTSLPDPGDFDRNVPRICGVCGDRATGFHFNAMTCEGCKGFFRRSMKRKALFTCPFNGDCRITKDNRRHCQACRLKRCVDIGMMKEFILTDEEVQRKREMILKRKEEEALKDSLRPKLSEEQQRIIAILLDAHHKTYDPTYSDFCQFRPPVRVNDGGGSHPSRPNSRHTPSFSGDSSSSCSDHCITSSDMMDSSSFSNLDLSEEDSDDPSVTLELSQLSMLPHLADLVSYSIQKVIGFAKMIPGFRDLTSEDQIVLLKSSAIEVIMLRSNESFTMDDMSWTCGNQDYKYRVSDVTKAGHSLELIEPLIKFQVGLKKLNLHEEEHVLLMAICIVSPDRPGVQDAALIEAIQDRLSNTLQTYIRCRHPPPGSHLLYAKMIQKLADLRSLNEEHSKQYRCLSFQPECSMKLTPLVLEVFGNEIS
How it was run: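 Antagonist-mode beta-lactamase reporter assay: HEK293T VDR-UAS-bla cells were exposed to titrated compound alongside 1-alpha,25-dihydroxyvitamin D3 at 3 nM final for 16 h. Values were normalized to the 50 nM agonist control and DMSO basal, with IC50 and efficacy from Hill equation fits.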

c1cc2c3c(cccc3c1)CC2
-7.15%: max response [7]
inactive: Potency [1] | Potency [2] | Potency [3] | outcome [4] | Potency [5] | Potency [6] | Potency [8] | Potency [9] | max response [11] -3.28% | activation [12] 5.25% | activation [13] 0.274% | max response [14] -0.57% | Potency [15] | max response [16] 18.9% | max response [17] -7.08% | Potency [18] | max response [19] 0.0529%
-4.84%: max response [10]

C=CC(=O)OCCCCCC(C)C
active: Potency [8] 31.6 µM
inactive: Potency [1] | Potency [2] | outcome [4] | Potency [5] | Potency [20] | Potency [9] | max response [11] -5.23% | max response [14] -1.09% | Potency [15] | Potency [18] | max response [19] 0.944%
-15.4%: max response [10]
-13.5%: max response [7]

CCNc1nc(NC(C)(C)C)nc(SC)n1
inactive: Potency [1] | Potency [2] | Potency [3] | outcome [4] | Potency [5] | Potency [6] | Potency [20] | Potency [8] | Potency [9] | activation [12] 13.8% | activation [13] 0.606% | max response [14] 1.46% | Potency [15] | max response [16] -11.3% | max response [17] -12.7% | Potency [18] | max response [19] 2.02%

COP(=S)(OC)Oc1nc(Cl)c(Cl)cc1Cl
inactive: Potency [1] | Potency [2] | Potency [3] | Potency [9] | max response [11] 15.1% | activation [12] 10.9% | activation [13] 0.0215% | max response [14] -0.488% | Potency [15] | max response [16] -2.62% | max response [17] -14.5% | Potency [18] | max response [19] -1.85%
2.88%: max response [10]

CCC[CH2][Sn]([CH2]CCC)([O]C(C)=O)[O]C(C)=O
5.61%: max response [7]
inactive: Potency [1] | outcome [4] | Potency [6] | Potency [20] | Potency [8] | Potency [9] | activation [12] 4.26% | activation [13] -0.036% | max response [14] -2.27% | Potency [18] | max response [19] -0.354%
2.17%: max response [10]
active: Potency [2] 0.794 µM | Potency [11] 22.4 µM

CCOc1ccc(C(C)(C)COCc2cccc(Oc3ccccc3)c2)cc1
-7.02%: max response [10]
inactive: Potency [1] | Potency [2] | Potency [3] | outcome [4] | Potency [5] | Potency [6] | Potency [20] | Potency [9] | max response [11] -7.6% | activation [12] -0.0413% | activation [13] 1.55% | max response [14] -1.64% | Potency [15] | max response [16] -4.24% | Potency [18]

CCOP(=O)(O)C(N)=O
inactive: Potency [1] | Potency [2] | Potency [3] | outcome [4] | Potency [5] | Potency [6] | Potency [20] | Potency [8] | Potency [9] | max response [11] -9.79% | activation [13] -2.02% | max response [14] -1.31% | Potency [15] | max response [16] -6.84% | max response [17] -8.79% | Potency [18] | max response [19] -2.01%
-12.7%: max response [7]
-9.11%: max response [10]

CCOP(=S)(OCC)Oc1cnc2ccccc2n1
6.33%: max response [10]
inactive: Potency [1] | Potency [2] | Potency [3] | outcome [4] | Potency [5] | Potency [6] | Potency [9] | max response [11] -25.5% | activation [12] 6.75% | max response [14] -1.06% | max response [17] -3.73% | Potency [18] | max response [19] 7.55%
active: Potency [13] 35.5 µM

CCCCC(CC)C(=O)Cl (centres undefined)
inactive: Potency [1] | Potency [2] | Potency [3] | outcome [4] | Potency [5] | Potency [6] | Potency [8] | Potency [9] | max response [11] 2.12% | activation [12] -0.76% | activation [13] 0.633% | max response [14] -0.947% | Potency [15] | max response [16] -2.12% | max response [17] -4.59% | Potency [18] | max response [19] -0.98%
-9.74%: max response [10]

Cc1cnc(C2=NC(C)(C(C)C)C(=O)N2)c(C(=O)O)c1 (centres undefined)
8.17%: max response [10]
-18.8% and -4.8%: max response [7]
inactive: Potency [1] | Potency [2] | outcome [4] | Potency [5] | Potency [6] | Potency [20] | Potency [8] | Potency [9] | max response [11] 9.76% | activation [12] 0.249% and -2.82% | activation [13] 1.97% and -3.27% | max response [14] -1.29% and -1.68% | Potency [15] | max response [16] -15.3% and 23.5% | max response [17] -9.43% and 4.33% | Potency [18] | max response [19] 5.11% and -5.71%

CCOP(=S)(OCC)SCC(=O)NC(C)C
inactive: Potency [1] | Potency [2] | Potency [3] | outcome [4] | Potency [5] | Potency [6] | Potency [20] | Potency [8] | Potency [9] | max response [11] -1.4% | activation [12] -0.0599% | activation [13] 0.496% | max response [14] -4.11% | Potency [15] | max response [16] 2% | max response [17] -3.84% | Potency [18]
-3.21%: max response [7]
-8.13%: max response [10]

O=[N+]([O-])c1ccc(Oc2ccc(C(F)(F)F)cc2[N+](=O)[O-])cc1
active: Potency [5] 3.55 µM
-9.24%: max response [10]
inactive: Potency [1] | Potency [2] | Potency [3] | outcome [4] | Potency [9] | max response [11] 0.243% | activation [13] 9.12% | max response [14] -0.519% | max response [16] -18.9% | max response [17] -11.9% | Potency [18] | max response [19] 11.4%
